Most compounds without a hit are left out; they make up all but 5.9% or so of the library.
GALK inhibitor = galactokinase (human) inhibition; Purified GALK, Kinase-Glo residual ATP luminescence; Potency, µM (series often up to 57.5 µM), inactives show top-dose activity change, negative = inhibition, actives largely listed as inhibitors; 0.007% of 270,000 active; AID 1868; further: potency means the concentration at half of the fitted maximal effect
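Luminescence from leftover ATP (Ultra-Glo luciferase/luciferin) served as read-out after a 1 h room-temperature reaction of 5 nM GALK with 35 uM ATP and 100 uM galactose.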
FBPA coupling cs = counter-screen for Giardia aldolase inhibitors: coupling enzyme system | coupling enzyme system counterscreen, AmpLite Red fluorescence | activity change, negative = inhibition, % at 58.2 µM, hits read low | 0.67% of 290,000 active | AID 2472; in the data active means activity change below about -30%
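Counterscreen of the coupled detection system alone, without aldolase: glyceraldehyde-3-phosphate coupling enzymes plus AmpLite Red readout. Compounds at 57.5 uM final, 10 min RT preincubation, 20 min RT reaction, fluorescence 525/598 nm.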
rTrxR1 inhibitor = rat TrxR1 inhibition; recombinant rTrxR1, NADPH fluorescence consumption, selenite substrate; Potency, µM (titrated, usually from 114 µM), for inactives: top-dose activity change, negative = inhibition, most hits filed as inhibitors; 1% of 390,000 active; AID 588453; further: potency means the concentration at half of the fitted maximal effect; nearly all actives have a fitted effect of over 65% in size
Target sequence (O89049 whole entry, looked up): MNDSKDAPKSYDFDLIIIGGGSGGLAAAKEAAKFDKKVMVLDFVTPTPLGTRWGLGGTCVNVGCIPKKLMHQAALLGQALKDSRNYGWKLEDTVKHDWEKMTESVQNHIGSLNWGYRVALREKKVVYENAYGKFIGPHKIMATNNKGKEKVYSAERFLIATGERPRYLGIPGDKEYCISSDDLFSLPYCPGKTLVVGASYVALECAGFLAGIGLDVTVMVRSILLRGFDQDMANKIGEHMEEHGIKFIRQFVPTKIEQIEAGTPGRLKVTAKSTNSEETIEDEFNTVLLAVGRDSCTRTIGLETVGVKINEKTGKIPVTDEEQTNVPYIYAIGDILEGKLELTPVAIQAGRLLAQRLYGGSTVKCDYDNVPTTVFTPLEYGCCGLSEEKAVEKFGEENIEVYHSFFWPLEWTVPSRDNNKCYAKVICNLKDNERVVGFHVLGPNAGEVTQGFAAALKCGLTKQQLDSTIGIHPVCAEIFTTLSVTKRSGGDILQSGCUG
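Rat TrxR1 (90 nM in the dispensed reagent) was pre-reduced with 400 uM NADPH for 5 min at room temperature, then incubated with compound for 15 min. After 400 uM selenite was added, NADPH fluorescence (Ex 340/Em 450 nm) was followed for 8 min.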
RORgamma inh = blocks mouse ROR gamma transcriptional activity | Potency, µM (series often up to 53.6 µM), without a hit: at the highest dose activity change, negative = inhibition, usual class: inhibitors | 5.4% of 310,000 active | Drosophila S2 Gal4-RORgamma UAS-luciferase reporter, 20 h; further: potency means the concentration at half of the fitted maximal effect; nearly all actives have a fitted effect of over 60% in size
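Stable Schneider cell line, Gal4 DNA-binding domain fused to ROR gamma, UAS-luciferase. Cmpd 1 hr RT → CuSO4 700 uM final → 20 hr RT → luciferase reagent 10 min → luminescence.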
TrxR1 substrate = substrates of rat thioredoxin reductase 1; O89049; purified TrxR1 substrate turnover, NADPH consumption readout; Potency, µM (top dose mostly 114 µM), without a hit: top-dose activity change, negative = substrate turnover; 0.01% of 390,000 active; further: potency means the concentration at half of the fitted maximal effect; nearly all actives have a fitted effect of over 50% in size
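Rat TrxR1, dispensed at 90 nM, was prereduced with 400 uM NADPH (final) for 5 min at ~22 deg C, then incubated with compound 15 min before 400 uM selenite. A first-read NADPH fluorescence drop versus no-compound background flagged substrates.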
VP16 counter = counter-screen for ROR gamma inhibitors: Gal4-VP16 reporter. Drosophila S2 Gal4-VP16 UAS-luciferase, luminescence, 20 h. Potency, µM (titrated, usually from 53.6 µM), inactives show top-dose activity, negative = inhibition, most hits filed as inhibitors. 3.5% of 310,000 active;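 further: Gal4-VP16 expression switched on by copper sulfate through the metallothionein promoter; potency means the concentration at half of the fitted maximal effect; nearly all actives have a fitted effect of over 50% in size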
* hit, by the source's call; ? = inconclusive; / = not tested or not shown; ! = not confirmed by another sample; [ ] = dose if it differs, or a comment. Unless noted, the call rests on the fitted dose curve; in most records, active means well fitted curve in the direction sought with a large enough effect; inconclusive means small, poorly fitted or top-dose-only effect, or another doubt; inactive means no such curve, though single readings can be large; an effect the other way counts as inactive or inconclusive. On the % scale 0 is the no-effect control and ±100 the full control effect.

SMILES | GALK inhibitor | FBPA coupling cs | rTrxR1 inhibitor | RORgamma inh | TrxR1 substrate | VP16 counter
O=C1Nc2ccc(Br)cc2C(c2ccc(Cl)cc2)=NC1O (configuration not stated) | -3% | -34* | 11% | -4% | -4% | 3%
CC(c1nc2ccccc2c(=O)[nH]1)N(C)CCOc1ccc(Cl)cc1 (configuration not stated) | -1% | -2 | 36% | 7.1µM* | 0% | ?
N#CC1=C(N)Oc2n[nH]c(-c3cccs3)c2C1c1ccco1 (configuration not stated) | 0% | -31* | ? | -2% | -6% | 16%
CC[C@]1(O)CC(O[C@@H]2CC(N(C)C)C(O)C(C)O2)c2c(cc3c(c2O)C(=O)c2c(O)ccc(O)c2C3=O)C1C(=O)OC (some centres not stated) | / | -16 | / | 1.1µM* | / | 2.2µM*
Cc1csc(=N)n1Cc1ccccc1 | 2% | 0 | -2% | 6% | -9% | -8%
O=[N+]([O-])c1cc(O)c(O)c([N+](=O)[O-])c1 | / | 13 | ? | 22µM* | 0%[57.1 µM] | -7%
Cc1ccc(CN(Cc2ccccc2)C(=S)NCC(=O)N2CCC3(CC2)OCCO3)o1 | -1% | -3 | 3%[57.1 µM] | -25% | 1%[57.1 µM] | -3%
O=[N+]([O-])c1ccc(O)c([N+](=O)[O-])c1 | / | 20 | -14% | ? | -12% | 22µM*
O=C(Nc1cccc(C(F)(F)F)c1)OC1CN2CCC1CC2 (configuration not stated) | / | 2 | 1% | 12% | -4% | 0%
O=c1c2ccccc2[se]n1-c1ccccc1 | 1% | -2 | 28µM*! | 10µM* | ? | 11µM*
S=c1[nH]nc(-c2ccccc2)n1C1C=CCCC1 (configuration not stated) | 2% | 4 | -17% | -127% | 7% | 2.8µM*
Cc1ccc(-n2sc3ccccc3c2=O)cc1 | -1% | 4 | 100% | 5µM* | -15% | 1.6µM*
NNc1n[nH]c(=S)n1N | / | -62* | -14% | ? | 1% | ?
CCCCn1c(=O)c(C(=O)NCc2ccccc2)c(O)c2ccccc21 | 5% | 0 | 23% | ? | -2% | ?
CCC(=Nc1ccc(OC)cc1OC)c1c(O)n(C2CCCCC2)c(=O)[nH]c1=O | -2% | -2 | 5% | ? | 0% | 6.3µM*
CN(C)Cc1c[nH]c2cc([N+](=O)[O-])ccc12 | / | / | 3%[2.29 µM] | / | 3%[57.1 µM] | /
O=C(/C=C/c1ccc(Cl)cc1)NC(=S)N1C[C@H]2C[C@H](C1)c1cccc(=O)n1C2 | / | 1 | -5%[57.1 µM] | 13µM* | 4%[57.1 µM] | -3%
O=C(CCCc1nc(-c2ccc(Cl)cc2)no1)NCC1CCCO1 (configuration not stated) | 2% | 0 | 4%[57.1 µM] | 4% | 3%[57.1 µM] | 13µM*
Cc1ccsc1/C=N/NC(=O)c1cccc(S(=O)(=O)Nc2ccccc2Cl)c1 | -2% | -23 | -5% | 2.5µM* | -6% | 3.2µM*
C=C[C@H]1CN2CCC1C[C@@H]2C(O)c1ccnc2ccccc12 (some centres not stated) | / | 2 | / | 8% | / | 6%
COc1ccc(Cl)cc1NC(=O)CN1C(=O)CN=C(c2ccccc2)c2cc(Cl)ccc21 | / | / | 21% | / | -4% | /
CC1(C)CC2CCC(O)C2C(CCO)N1 (configuration not stated) | / | / | 9% | / | 2% | /
COc1ccc(OCc2n[nH]c(=S)n2Cc2ccco2)cc1 | -3% | 0 | -35%[57.1 µM] | 5.6µM* | -6%[57.1 µM] | ?
CN1CCc2nc(SCc3cccc(Br)c3)c(C#N)cc2C1 | -2% | 0 | -3%[57.1 µM] | 6% | 13%[57.1 µM] | -2%
CCN(CC)c1ccc(C=C2C(=O)NC(=S)NC2=O)cc1 | 0% | -26 | 4.5µM* | 41% | -5% | 14%
SMILES | GALK inhibitor | FBPA coupling cs | rTrxR1 inhibitor | RORgamma inh | TrxR1 substrate | VP16 counter
CCCCCSc1cc(OC)c(CCN)cc1OC | 4% | -1 | 14%[57.1 µM] | 7.1µM* | -5%[57.1 µM] | ?
Cc1ccc(N2C(=O)NC(=O)/C(=C\C=C\c3ccco3)C2=O)cc1C | 1% | 0 | 50µM* | 13µM* | -2% | 7.1µM*
NS(=O)(=O)OC(CCc1ccccc1)C(Cl)(Cl)Cl (configuration not stated) | / | 3 | 15%[57.1 µM] | 13% | 6%[57.1 µM] | -18%
O=C(NC(C(Cl)Cl)N1CCOCC1)c1ccccc1 (configuration not stated) | -3% | 0 | 1% | 1% | 3% | -9%
O=C1C(=O)c2ccccc2-c2ccccc21 | 3.2µM* | -82* | 10µM* | 2µM* | 3.2µM* | 3.2µM*
C=C(C)C1Cc2c(ccc3c2OC2COc4cc(OC)c(OC)cc4C2C3=O)O1 (configuration not stated) | / | -1 | / | 0.035µM* | / | ?
c1cc2c3c(cccc3c1)CC2 | / | / | 10% | / | 6% | /
COc1cc(/C=N/n2cnnc2)ccc1OC(=O)N(C)C | 0% | -10 | -11% | ? | -4% | 3%
CCCCc1ccc(C(=O)O)nc1 | / | -67*! | 6%[57.1 µM] | 7.1µM* | 3%[57.1 µM] | 8.9µM*
C[C@]12CC[C@H](O)C[C@H]1CC[C@@H]1[C@@H]2CC[C@]2(C)[C@@H](C3=CC(=O)OC3)CC[C@]12O | / | / | 37% | / | 4% | /
S=c1[nH]nc(-c2ccccc2)n1CC1CCCO1 (configuration not stated) | 1% | -2 | ? | -13% | -2% | -16%
CC(=O)Oc1ccc(/C=C/c2cc(OC(C)=O)cc(OC(C)=O)c2)cc1 | / | -2 | / | 4µM* | / | ?
Cc1ccccc1-n1nc(C)c2c1NC(=O)CSC2c1ccc(Cl)cc1 (configuration not stated) | / | / | 10% | / | 5% | /
Nc1ccc([N+](=O)[O-])cc1O | / | / | / | 23% | / | ?
NC(=Nc1ccccc1)NN=Cc1c[nH]c2ccccc12 | / | / | -14% | / | -9% | /
